# How the values were obtained:
# Assay in all cases: PBM binding z-score (relative to random genomic background probes); higher = stronger binding; sequences stand for … in GC…GCGATTGACAGCGTAGAATGAAGG
# [1] = tested on: FXR:RXRa (NR concentration 270 nM, RXRa partner concentration 90 nM)
# In short: (§1)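 Binding z-scores take random background probes as their reference. They come from custom Agilent 4×180K protein-binding microarrays incubated 1 h with ligand-free nuclear receptor dimers, with antibodies against each partner (one per run) detecting binding. Scanned fluorescence was regression-normalized.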
# [2] = tested on: LXRa:RXRa (NR concentration 270 nM, RXRa partner concentration 90 nM)
# In short: as §1
# [3] = tested on: LXRa homodimer (NR concentration 270 nM)
# In short: as §1
# [4] = tested on: LXRb:RXRa (NR concentration 270 nM, RXRa partner concentration 90 nM)
# In short: as §1
# [5] = tested on: LXRb homodimer (NR concentration 270 nM)
# In short: as §1
# [6] = tested on: PPARa:RXRa (NR concentration 270 nM, RXRa partner concentration 90 nM)
# In short: as §1
# [7] = tested on: PPARg:RXRa (NR concentration 180 nM, RXRa partner concentration 90 nM)
# In short: as §1
# [8] = tested on: PPARg:RXRa 270nM:90nM, anti-RXR (NR concentration 270 nM, RXRa partner concentration 90 nM)
# In short: as §1
# [9] = tested on: PPARg:RXRa 30nM:10nM, anti-RXR (NR concentration 30 nM, RXRa partner concentration 10 nM)
# In short: as §1
# [10] = tested on: PPARg:RXRa 90nM:30nM, anti-RXR (NR concentration 90 nM, RXRa partner concentration 30 nM)
# In short: as §1
# [11] = tested on: PPARg:RXRa DBDmut IVT, anti-RXR (DBD mutation: RXRa K156A/R161A, NR concentration 270 nM, RXRa partner concentration 90 nM)
# In short: as §1
# [12] = tested on: PPARg:RXRa IVT, anti-PPARg (NR concentration 270 nM, RXRa partner concentration 90 nM)
# In short: as §1
# [13] = tested on: PPARg DBDmut:RXRa IVT, anti-PPARg (DBD mutation: PPARg1 K132A/R137A, NR concentration 270 nM, RXRa partner concentration 90 nM)
# In short: as §1
# [14] = tested on: PPARg DBDmut IVT, anti-PPARg (DBD mutation: PPARg1 K132A/R137A, NR concentration 270 nM)
# In short: as §1
# [15] = tested on: PPARg homodimer (NR concentration 180 nM)
# In short: as §1
# [16] = tested on: PXR:RXRa (NR concentration 270 nM, RXRa partner concentration 90 nM)
# In short: as §1
# [17] = tested on: PXR homodimer (NR concentration 270 nM)
# In short: as §1
# [18] = tested on: RARa:RXR (NR concentration 270 nM, RXRa partner concentration 90 nM)
# In short: as §1
# [19] = tested on: RARa homodimer (NR concentration 270 nM)
# In short: as §1
# [20] = tested on: RARb:RXRa (NR concentration 270 nM, RXRa partner concentration 90 nM)
# In short: as §1
Sequence,PBM binding z-score [1],PBM binding z-score [2],PBM binding z-score [3],PBM binding z-score [4],PBM binding z-score [5],PBM binding z-score [6],PBM binding z-score [7],PBM binding z-score [8],PBM binding z-score [9],PBM binding z-score [10],PBM binding z-score [11],PBM binding z-score [12],PBM binding z-score [13],PBM binding z-score [14],PBM binding z-score [15],PBM binding z-score [16],PBM binding z-score [17],PBM binding z-score [18],PBM binding z-score [19],PBM binding z-score [20]
AGAGACAGGTGAGTGAAGGTAACTCAGCTGGACG,0.542,0.207,-0.174,0.279,0.443,0.437,0.497,0.226,0.0896,0.0651,0.422,0.599,0.635,-0.659,0.101,0.0989,0.169,0.435,-0.0726,0.876
AGAAAGAGGTTACCAAAGATCAGGGAAACGCTTG,2.31,6.51,-0.18,3.65,0.0945,3.37,2.1,2.36,0.802,1.77,1.97,1.94,0.516,0.104,0.75,1.82,-0.238,2.63,0.245,2.62
ACTAGCAGGCCAATTTTGGGTCACTCAAACAAAG,0.105,0.0624,0.139,0.747,-0.68,1.8,0.396,0.508,-0.304,-0.0238,1.13,1.84,0.126,-0.427,0.323,0.759,-0.305,1.38,-0.793,1.45
CGGCCAAGGTCAGCAGGTCAGTGAAAGCGACGTG,5.72,3.58,-0.0772,2.9,-0.899,4.86,4.33,4.32,0.918,2.85,3.06,3.74,-0.746,-1.2,2.33,3.48,0.241,4.37,0.145,5.34
ACTATTCGTTGAGACGAGGGCAACCGATAGGTTG,0.146,-0.0079,-0.194,0.132,0.215,0.431,0.548,0.366,0.255,0.115,0.199,0.823,1.01,0.89,0.322,0.447,0.0808,0.403,0.418,0.886
CAAACTAGGTAAAGAGGTCAAAGTCCGCTTCCCG,4.77,5.01,4.55,4.65,1.08,5.7,6.6,6.92,5.17,7.2,6.78,6.91,3.48,1.44,5.18,5.5,2.02,6.1,1.43,3.95
TCTTGTAGAGCAAGCAGGTTAAGAAAGCCTGAGT,-0.159,-0.27,-0.458,-0.282,-1.49,0.415,-0.461,0.511,1.29,1.1,1.77,0.824,-0.533,-0.908,-0.862,-0.144,-0.157,-0.225,-0.639,-0.127
GGAACGAGGGCCAAGTTGATAGCATCTGTCGACG,-0.236,-0.341,-0.454,-0.778,-0.949,0.213,0.734,1.4,0.144,0.913,0.254,-0.0508,-1.09,-0.973,-0.0593,-0.242,-0.456,-0.293,-0.285,0.806
GCTTGTAGATCAAGGTTAAGTAAGACTAAGCTAA,0.31,0.866,-0.213,0.847,-0.28,1.8,1.15,2.27,0.377,1.78,1.5,1.73,-0.282,0.512,-0.0519,0.746,-0.237,0.964,-0.148,0.875
CCTACTGGGCCACGAAACGTCATTGATTCAGTGA,-0.574,-0.675,-0.582,-0.896,-0.886,0.486,1.59,1.19,-0.214,0.157,5.46,4.94,0.954,0.628,-0.288,-0.903,-0.805,-0.908,-0.363,0.0906
AGAATGAGGTTACTAAGATCAGGGAATTGCGGTC,1.46,1.24,-0.205,0.978,-0.137,2.62,2.35,2.48,0.629,1.7,4.08,3.37,0.676,0.112,0.638,0.828,0.241,1.37,-0.455,1.74
CGAACTAGGTCATTGACAGGACAGTTAATAGTAA,4.35,3.12,0.774,2.36,0.0885,4.66,7.39,6.51,3.39,5.59,8.43,8.43,3.82,2.93,2,1.68,0.386,2.32,0.822,3.6
TGTAGCAGGCCAGAGGGTCACTCAAGAGGTACGG,0.921,0.677,-0.568,0.665,-1.21,2.15,1.51,2.46,0.493,1.83,-1.03,1.1,-0.559,-0.849,0.876,1.39,-0.159,2.51,-0.395,2.35
TAGCCTAGGTCATTGGGCCACTATAGTACGCATC,4.39,3.9,1.1,3.05,0.679,3.99,4.65,4.12,1.41,3.18,3.5,4.5,0.0417,-0.0772,0.995,1.63,-0.211,2.14,-0.101,3.49
TCTGCAAGGTCAACGATGGTCAGCTAATCTGCTA,6.64,5.29,0.751,4.06,0.582,5.41,4.78,4.95,2.86,4.09,3.02,3.91,-0.02,-0.552,2.84,4.57,0.31,4.65,0.319,5.27
ATCTCTAGGAAAAGATAGTTCAGTGAATGCAAAT,0.351,0.417,0.457,0.247,0.273,-0.0453,0.305,-0.0709,0.0801,-0.0493,-0.409,-0.0598,0.523,0.248,-0.459,0.432,0.918,-0.0188,1.07,0.49
CGTCCAAGGTCAATGCTAGGTCAGAGAAAGCATT,6.97,5.95,2.67,4.32,0.8,5.25,4.39,4.86,1.59,3.76,3.57,3.92,0.456,-0.0823,4.96,4.85,1.92,5.99,1.27,5.25
ACTATAAGTTGAGACGAGGGCAACCGATAGGTTG,1.18,0.684,-0.161,0.115,-0.00417,0.691,1.01,0.487,0.313,0.578,0.251,0.388,0.373,-0.377,0.181,3.22,0.715,1.53,0.18,1.53
AGTCAAAGTTCAGGACGAGGTAACGTACAGCACG,4.02,3.94,1.42,1.7,0.128,3.3,4.64,4.76,2.19,3.73,-0.265,2.01,0.413,0.297,1.59,2.95,0.808,3.01,0.256,4.18
CTACCAAGGTGAACAACGTCGTTGATTACTATTC,0.772,0.327,-0.307,0.812,-0.301,1.29,0.69,0.538,-0.133,0.52,2.88,2.23,0.00253,0.341,-0.432,0.189,-0.322,0.739,0.243,1.68
TCTATTAGTTGAAGGGCAACCGACGAGTCCGTTT,0.607,1.21,0.32,0.682,0.453,0.751,0.154,2.11,3.61,2.69,2.35,0.776,1.09,0.986,1.26,1,1.32,0.605,0.801,1.61
CGCCAAAGTTCAAGGTAACGTAACAGAAAGCAGC,6.49,5.62,3.2,3.55,0.961,5.17,4,4.83,1.8,3.27,0.89,1.7,0.701,0.562,1.95,4.18,2.34,3.4,1.12,5.28
CGAACGCGGGCATGAGTTGATAGCAAATGCCGAT,-0.653,-0.715,-0.461,-0.883,-1.24,-0.441,0.36,-0.484,-0.861,-0.633,-0.0191,-0.364,-0.145,-0.957,-0.435,-0.69,-0.265,-0.878,-0.807,-0.0245
AATACAGGGTCATGGTAGGCCAGAGTACGCACAG,7.24,6.51,2.02,4.67,1.09,6.07,6.85,6.13,2.87,4.97,2.45,4.41,2.48,1.13,3.31,4.8,0.859,5.21,1.28,4.25
ATCTCTAGGTAAAGATAGATCAGTGAATGCAAAT,0.447,0.581,0.166,0.000708,0.387,0.00369,0.763,0.278,0.36,0.457,1.89,1.61,0.429,1.24,-0.283,-0.396,0.0363,-0.0575,1.14,-0.27
CCTAGCAGGCCAATCTGGGTCGCTCAAGGCTTGA,0.866,0.838,-0.942,0.983,-1.1,2.39,0.206,0.917,-0.999,0.104,1.28,2.66,-1.25,-1.04,-0.519,0.776,-0.579,1.45,-0.891,0.807
CCTATTTGTTGACCATAAGGGCAACCGAAGCTCG,0.863,0.511,0.84,0.696,1.12,0.847,0.437,0.529,0.245,0.342,0.427,0.84,0.694,0.679,1.94,1.09,0.998,1.35,1.45,1.72
ATCTCTAGGTAACCCAGTTCAGTGAATGCCGAAC,0.242,0.741,0.606,0.843,0.72,1.72,1.52,1.69,0.311,1.12,4.06,4.47,1.33,1.28,1.12,1.64,1.23,0.719,0.547,0.652
ACTCGGAGGACAAAGGTCAGAGTTACGCCAGTGA,4.06,4.17,1.93,3.55,0.422,5.03,7.06,6.77,5.57,7.32,0.7,3.34,0.234,-0.025,4.3,4.14,0.365,5.54,1.61,4.38

# Reference: the supplement of paper PMC6555819
